Experiment [1] in a line: NCI Yeast Anticancer Drug Screen. Data for the rad50 strain (AID 155).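 Note: 0% = growth of vehicle-only cultures of the same strain.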 The conditions noted are these: S. cerevisiae rad50 strain growth inhibition; at 50.0 µM; stronger effect = higher value. The gist of the method:
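Compounds were tested on a yeast strain with an engineered DNA damage repair alteration; the reported value is growth inhibition normalised to vehicle treatment.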

Experiment [2] in a line: NCI Yeast Anticancer Drug Screen. Data for the mec2-1 strain (AID 157). The conditions noted are these: S. cerevisiae mec2-1 strain, at 50.0 µM, stronger effect = higher value. The gist of the method: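 Yeast mec2-1 mutant treated with compound. Readout: growth inhibition vs vehicle controls.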
A short description of experiment [3]: NCI Yeast Anticancer Drug Screen. Data for the sgs1 mgt1 strain (AID 161).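 Note: 0% = growth of cultures given vehicle only.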 The conditions noted are these: S. cerevisiae sgs1 mgt1 strain, at 50.0 µM, stronger effect = higher value. The method in brief:
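Read-out: growth inhibition vs vehicle controls. Cells: mutant yeast strain deficient in DNA damage repair.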

Experiment [4] in a line: NCI Yeast Anticancer Drug Screen. Data for the cln2 rad14 strain (AID 165).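 Note: 0% = growth equal to vehicle treated cultures.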 The conditions noted are these: S. cerevisiae cln2 rad14 strain, at 50.0 µM, stronger effect = higher value. The gist of the method: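 cln2 rad14 yeast strain; compound exposure; growth inhibition read vs vehicle controls.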
A short description of experiment [5]: NCI Yeast Anticancer Drug Screen. Data for the bub3 strain (AID 167). As to conditions: S. cerevisiae bub3 mutant strain, at 50.0 µM, stronger effect = higher value. The gist of the method: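 Growth of a checkpoint-deficient yeast mutant is measured after compound exposure. Values represent inhibition relative to vehicle.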
Experiment [6] can be described thus: NCI Yeast Anticancer Drug Screen. Data for the mlh1 rad18 strain (AID 175). The conditions noted are these: S. cerevisiae mlh1 rad18 strain growth inhibition; at 50.0 µM; stronger effect = higher value. The gist of the method:
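Yeast w/ defined DNA-repair lesions; compound exposure; growth vs vehicle controls → % inhibition.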

About 79,000 compounds went through this panel and 15% of them were active in at least one assay; those are over-represented in the sample as a whole. A number with no mark means an inactive call. Activity calls are given as the source filed them. Cut-off read from the data, not from the text of the source: active = growth inhibition above about 70%; inactive = the rest.

For `COc1ccc(-c2cc(C(=O)Nc3cccc(C(F)(F)F)c3)[nH]c(=S)n2)cc1`, the growth inhibition is -26.2% in experiment [1]; -7.95% in experiment [2]; -42% in experiment [3]; 19.3% in experiment [4]; -14.1% in experiment [5]; -20.9% in experiment [6].
For `CCOC(=O)c1ccc(N(CC(=O)O)S(=O)(=O)c2ccc(C)cc2)s1`, the growth inhibition in experiment [1] was 17.5%; in experiment [2], -1%; in experiment [3] it was 2.5%; in experiment [4], 16.6%; in experiment [5], 0.85%; in experiment [6], -8.8%.
`CC(=O)c1cccc(NC(=O)N(C)C2CCCCC2)c1`: the growth inhibition in experiment [1] is 5.65%; in experiment [2], 13.7%; in experiment [3], -3.65%; in experiment [4] it was -15.6%; in experiment [5] it was -7.45%; in experiment [6], -22.1%.
`Cc1ccc(S(=O)(=O)NC(=O)Nc2c(-c3nc4ccccc4s3)[n+]([O-])c3ccccc3[n+]2[O-])cc1`: the growth inhibition is 27.8% in experiment [1]; 5.5% in experiment [2]; 15.2% in experiment [3]; 30.4% in experiment [4]; 10.1% in experiment [5]; 18.9% in experiment [6].
Regarding `CC1(O)Oc2c(cc(C(C)(C)C)cc2C(C)(C)C)C1=O` (configuration not stated), the growth inhibition in experiment [1] is 17.4%; in experiment [2], -10.1%; in experiment [3] it was 18.2%; in experiment [4], -9%; in experiment [5], 23.6%; in experiment [6], 42.6%.
Turning to `CN(C)Cc1ccnc(Cl)n1`, the growth inhibition in experiment [1] is -16.2%; in experiment [2], 20.1%; in experiment [3], -16.8%; in experiment [4] it was -34.5%; in experiment [5], -13.3%; in experiment [6], -8.1%.
With `CCOC(=O)/C(C#N)=C/c1ccccc1F`, the growth inhibition in experiment [1] was 22.9%; in experiment [2] it was 13.5%; in experiment [3] it was 20.4%; in experiment [4], 1.4%; in experiment [5] it was 14.8%; in experiment [6], 40.8%.
Turning to `CCCCCCCCOC(=O)C1(O)CCCCC1`, the growth inhibition in experiment [1] is 14.6%; in experiment [2], 28.4%; in experiment [3] it was 16.1%; in experiment [4], 4.2%; in experiment [5], 17.6%; in experiment [6] it was 36.1%.
`CCOC(=O)/C(C#N)=C(\C)c1ccccc1`: the growth inhibition in experiment [1] is 9.65%; in experiment [2], -5.3%; in experiment [3], 1.2%; in experiment [4], 5.15%; in experiment [5] it was -25.7%; in experiment [6], -17.6%.
In the case of `O=C(O)COc1ccc(C(=O)O)cc1`, the growth inhibition in experiment [1] was 5.6%; in experiment [2] it was -19.9%; in experiment [3], 3.7%; in experiment [4] it was -53.7%; in experiment [5], -23.4%; in experiment [6], -6.15%.
Consider `O=C1CSC(c2ccc(Cl)cc2)N1c1ccc(-n2c(-c3ccccc3)nc3ccccc3c2=O)cc1` (configuration not stated), for which the growth inhibition in experiment [1] is -3.65%; in experiment [2], -12.2%; in experiment [3] it was 5.35%; in experiment [4], -43.4%; in experiment [5], -0.7%; in experiment [6], 14.8%.
Consider `Clc1ccc(-c2nnc(-c3ccccc3)o2)cc1Cl`, for which the growth inhibition was -8.4% in experiment [1]; -24.8% in experiment [2]; -0.4% in experiment [3]; 16% in experiment [4]; -18.9% in experiment [5]; -6.5% in experiment [6].
In the case of `CCCC(=O)Nc1cc(/C=C/C(=O)N2C[C@H]3C[C@@]34C2=CC(=O)c2[nH]cc(C)c24)n(C)c1`, the growth inhibition in experiment [1] was 80.2% (active); in experiment [2], 89.3% (active); in experiment [3], 83.7% (active); in experiment [4] it was 81.2% (active); in experiment [5], 58%; in experiment [6], 84.2% (active).
In the case of `COC(=O)C1CCC(=O)N1Cc1csc(-c2ccccc2)n1` (configuration not stated), the growth inhibition in experiment [1] was -12.1%; in experiment [2], -6.95%; in experiment [3], -6.8%; in experiment [4], -24.7%; in experiment [5], -14.8%; in experiment [6] it was -11.8%.
For `Cc1cc(Nc2ccc(O)cc2)nc(Nc2ccc(O)cc2)n1`, the growth inhibition in experiment [1] was -8.25%; in experiment [2] it was -18.4%; in experiment [3] it was -35.3%; in experiment [4] it was -34%; in experiment [5] it was 10.9%; in experiment [6], -2.3%.
Take `Cc1cc(N(CCC#N)CCC#N)ccc1/C(N=Nc1ccc([N+](=O)[O-])cc1)=N\NC(=O)c1cc(Cl)ccc1C(=O)c1ccccc1`: the growth inhibition was 9.3% in experiment [1]; 3.15% in experiment [2]; -15.7% in experiment [3]; -4.25% in experiment [4]; -22.4% in experiment [5]; 7.7% in experiment [6].
Turning to `CCOC(=O)C1SC(=S)N(c2ccccc2)C1N` (configuration not stated), the growth inhibition in experiment [1] is -3.75%; in experiment [2], 14.6%; in experiment [3] it was 39.8%; in experiment [4], -11.6%; in experiment [5], -4.45%; in experiment [6] it was 11.8%.
In the case of `CN=C1C=C(/N=C2/C=C(N/C(=C\C#N)C(C)(C)O)OC2(C)C)OC1(C)C`, the growth inhibition in experiment [1] is -10.6%; in experiment [2] it was -5.3%; in experiment [3], 13.6%; in experiment [4], 7.1%; in experiment [5], 23.9%; in experiment [6], 28.6%.
In the case of `CCCN1C(=O)c2cc(=O)n(Cc3ccccc3)c(O)c2C1C` (configuration not stated), the growth inhibition in experiment [1] was 6.95%; in experiment [2], 33%; in experiment [3] it was 4.7%; in experiment [4] it was 8.4%; in experiment [5] it was -9.45%; in experiment [6] it was 13.8%.
As to `O=Cc1ccc(F)cc1[N+](=O)[O-]`, the growth inhibition was 1.1% in experiment [1]; 3.65% in experiment [2]; -15.8% in experiment [3]; 1.1% in experiment [4]; -2.25% in experiment [5]; -17.2% in experiment [6].
`Oc1c(Cl)cc(Cl)cc1CN(Cc1cc(Cl)cc(Cl)c1O)c1ccccc1`: the growth inhibition in experiment [1] was 15.8%; in experiment [2], 16.9%; in experiment [3], 40.8%; in experiment [4], 52.1%; in experiment [5], 27.1%; in experiment [6], 12.7%.
`CC1NC(=O)C2Cc3ccc(O)c(c3)Oc3cccc(c3)C(O)C(C(=O)N2C)N(C)C(=O)C(C)NC(=O)C(Cc2ccc(O)c(O)c2)N(C)C(=O)C(C)NC1=O` (configuration not stated): the growth inhibition in experiment [1] is 6.75%; in experiment [2], -19.3%; in experiment [3] it was 6.6%; in experiment [4], 6.15%; in experiment [5], 10.7%; in experiment [6], 6.55%.
Consider `COc1cccc2c1C(c1ccc3ccccc3c1)OC2=O` (configuration not stated), for which the growth inhibition in experiment [1] was -22.2%; in experiment [2] it was -11.4%; in experiment [3] it was -27.6%; in experiment [4] it was 12.8%; in experiment [5], -25.4%; in experiment [6], -15.5%.
Regarding `COc1nc(NC2OC(CO)C(O)C(O)C2O)c(C=O)c(=O)n1C` (configuration not stated), the growth inhibition is 2.45% in experiment [1]; -6.55% in experiment [2]; -16.1% in experiment [3]; 9.9% in experiment [4]; -7.3% in experiment [5]; -7.4% in experiment [6].
For `Clc1cccc(Cl)c1/C=N/Nc1nnc(N/N=C/c2c(Cl)cccc2Cl)c2ccccc12`, the growth inhibition in experiment [1] is 18.8%; in experiment [2] it was 23.4%; in experiment [3], 56.3%; in experiment [4] it was 31.5%; in experiment [5], -1.4%; in experiment [6], 34.4%.
Consider `O=C(Cn1ccc(=O)[nH]c1=O)Nc1ccc(C(=O)O)c(O)c1`, for which the growth inhibition is 0.45% in experiment [1]; -43.1% in experiment [2]; -24.9% in experiment [3]; -45.8% in experiment [4]; -31.4% in experiment [5]; 0.55% in experiment [6].
On to `N#CC(O)CCOCc1ccccc1` (configuration not stated), for which the growth inhibition is 9% in experiment [1]; -10.1% in experiment [2]; -5.45% in experiment [3]; -18.9% in experiment [4]; -5% in experiment [5]; -14.2% in experiment [6].
Regarding `Nc1cc(C(=O)O)c(O)c(Cl)c1O`, the growth inhibition is 31.3% in experiment [1]; 7.05% in experiment [2]; 12.3% in experiment [3]; 21.6% in experiment [4]; 4.5% in experiment [5]; 29.8% in experiment [6].
Regarding `O=C(OCC(OC(=O)c1ccccc1)C(OC(=O)c1ccccc1)C(COC(=O)c1ccccc1)OC(=O)c1ccccc1)c1ccccc1` (configuration not stated), the growth inhibition in experiment [1] was 67%; in experiment [2] it was 26.1%; in experiment [3] it was 56.9%; in experiment [4], 0.2%; in experiment [5] it was 16.4%; in experiment [6], 52.4%.
`CCCCCCCCCCCCNC(=S)N/N=C/c1ccc(OC)cc1`: the growth inhibition was -19.1% in experiment [1]; -10.5% in experiment [2]; -16.8% in experiment [3]; 13.3% in experiment [4]; -8.4% in experiment [5]; -28.2% in experiment [6].
As for `NC(=S)Cc1ccccn1`, the growth inhibition was -1.45% in experiment [1]; 15.5% in experiment [2]; 9.25% in experiment [3]; -19.1% in experiment [4]; -4.45% in experiment [5]; 6.55% in experiment [6].
Take `COC(=O)c1nn2c(=O)n(C(C)=O)c3ccccc3c2c1C(=O)OC`: the growth inhibition in experiment [1] is 27.2%; in experiment [2], 4.85%; in experiment [3], 9.65%; in experiment [4] it was 15.8%; in experiment [5] it was 8.5%; in experiment [6] it was 24.6%.
As to `C/C=C(/C)C1(O)CCCCC1O` (configuration not stated), the growth inhibition is -4.2% in experiment [1]; 1.15% in experiment [2]; 1.2% in experiment [3]; -2.7% in experiment [4]; -4% in experiment [5]; -11.3% in experiment [6].
With `NC1CC1`, the growth inhibition was -8.4% in experiment [1]; -1.1% in experiment [2]; -4.6% in experiment [3]; -9.95% in experiment [4]; 11.6% in experiment [5]; -22.9% in experiment [6].
As for `CCC(O)(CC)Cc1ccc(Cl)cc1`, the growth inhibition in experiment [1] was -1%; in experiment [2], -9.55%; in experiment [3] it was -0.4%; in experiment [4], -12.2%; in experiment [5], -12.4%; in experiment [6], -6.65%.
On to `O=C(O)/C(=C/c1ccc([N+](=O)[O-])cc1)c1ccc([N+](=O)[O-])cc1`, for which the growth inhibition in experiment [1] was 6.9%; in experiment [2], -4%; in experiment [3], 2.05%; in experiment [4], -35.4%; in experiment [5], -1.7%; in experiment [6] it was 1.55%.
Turning to `CCCc1cc(=O)oc2c3c(c4c(c12)OC(C)(C)CC4)O[C@H](C)C(C)C3=O` (some centres not stated), the growth inhibition in experiment [1] is -26.9%; in experiment [2], -30%; in experiment [3] it was -28.8%; in experiment [4], 0.4%; in experiment [5], 6.85%; in experiment [6] it was -45%.
